Reference: PubChem BioAssay
Records with an inconclusive call do not appear. Activity calls are given as the source filed them.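 Rule for the calls, unless noted: active = normalized viability below 100% at a tested concentration; inactive = the rest.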

Assays:
[1] = growth inhibition of DIPG glioma cells, dose response, cell-based, SU-DIPG-XVII, MIPE5.0, CellTiter-Glo, qHTS (AID 1347060; cut-off not given, nearly all actives have AC50 up to about 26 µM;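 for AC50: cells exposed to compound for 48 hours before viability readout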); conditions: SU-DIPG-XVII viability, CellTiter-Glo ATP luminescence
[2] = growth inhibition of DIPG glioma cells, dose response, cell-based, SU-DIPG-XIII, MIPE4.0, CellTiter-Glo, qHTS (AID 1347061; cut-off not given, nearly all actives have AC50 up to about 37 µM;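 note: cells exposed to compound for 48 hours before readout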); conditions: SU-DIPG-XIII viability, CellTiter-Glo ATP luminescence
[3] = growth inhibition of DIPG glioma cells, dose response, cell-based, JHH-DIPG-1, MIPE4.0, CellTiter-Glo, qHTS (AID 1347062; cut-off not given, nearly all actives have AC50 up to about 27 µM;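 for AC50: cells exposed to compound for two days before readout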); conditions: JHH-DIPG-1 viability, CellTiter-Glo ATP luminescence
[4] = growth inhibition of DIPG glioma cells, dose response, cell-based, SU-DIPG-IV, MIPE4.0, CellTiter-Glo, qHTS (AID 1347063; cut-off not given, nearly all actives have AC50 up to about 30 µM;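 note: compound exposure lasted 48 hours before the viability readout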); conditions: SU-DIPG-IV viability, CellTiter-Glo ATP luminescence
[5] = growth inhibition of DIPG glioma cells, dose response, cell-based, SU-DIPG-XIII, MIPE5.0, CellTiter-Glo, qHTS (AID 1347064; cut-off not given, nearly all actives have AC50 up to about 23 µM;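 for AC50: cells exposed to compound for 48 hours before the viability read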); conditions: SU-DIPG-XIII viability, CellTiter-Glo ATP luminescence
[6] = viability loss in pontine glioma line – cell-based, SU-DIPG-XXV, MIPE5.0, CellTiter-Glo, qHTS, dose response (AID 1347065; cut-off not given, nearly all actives have AC50 up to about 26 µM;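 note: cells exposed to compound for 48 hours before ATP readout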); conditions: CellTiter-Glo ATP luminescence
[7] = SU-DIPG-VI glioma cell viability, MIPE4.0 library, CellTiter-Glo luminescence, qHTS (AID 1347066; cut-off not given, nearly all actives have AC50 up to about 30 µM;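 note: cells exposed to compound for 48 hours before readout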); conditions: CellTiter-Glo ATP luminescence
[8] = JHH-DIPG-1 glioma cell viability, MIPE5.0 library, CellTiter-Glo luminescence, qHTS (AID 1347067; cut-off not given, nearly all actives have AC50 up to about 26 µM;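 note: cells exposed to compound for 48 hours before readout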); conditions: JHH-DIPG-1 glioma viability, CellTiter-Glo ATP luminescence
[9] = SU-DIPG-XXV glioma cell viability, MIPE5.0 library, qHTS (AID 1347068; cut-off not given, nearly all actives have IC50 up to about 30 µM;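 for IC50: cells exposed to compound for 48 hours before viability readout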)
[10] = sensitizers of A549 cells to miR-34 induction, primary screen, imaging, A549 dox-inducible miR-34, nuclei and caspase counts (AID 1347080;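 active = compounds whose cell count with miR-34 switched on is under 0.7 times the count with it off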); conditions: A549 miR-34 inducible, Hoechst nuclei count, 48 h
[11] = modifiers of HSF1 nuclear foci, imaging, Selleck Cancer Library (AID 1347162; in the data active = plate-normalised HSF1 focus index below about 0.46); conditions: human cells, at 10 µM; SSMD: measured here: HSF1 foci SSMD mean; cell count: measured here: cell number; plate-normalised HSF1 focus index: stronger effect = lower value
[12] = survival rescue of mitochondrial mutant cells in low glucose, primary screen, MELAS cybrids, Rieske KO mouse fibroblasts, CellTiter-Glo (AID 1508586;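 active = mean z-score across replicates of 1.96 or higher in either the MELAS or the Rieske mutant cell line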;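 note: z relative to plate mean and SD of compound and empty wells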)
[13] = ovarian cancer cell viability with rucaparib, profiling panel, oncology-focused library, rucaparib conditional (AID 1508598); conditions: patient-derived ovarian cancer cells, CellTiter-Glo viability, 144 h, stronger effect = lower value

CN1CCC(CNc2ccc3ncc(-c4cccc(OC(F)(F)F)c4)n3n2)CC1
5020: cell count ([10]; measured here: total cells without miR-34 induction)
active: AC50 [1] 8.33 µM | AC50 [2] 18.7 µM | AC50 [3] 13.2 µM | AC50 [4] 18.7 µM | AC50 [5] 10.5 µM | AC50 [6] 5.25 µM | AC50 [7] 20.9 µM | AC50 [8] 2.63 µM | IC50 [9] 23.5 µM | viability ([13]; at 0.000305 µM, OCI-P5x cells, with rucaparib 20 µM, 100% = cells with rucaparib alone) 97.3% | viability ([13]; at 0.000305 µM, OCI-P5x cells, without rucaparib) 92.4% | viability ([13]; at 0.00122 µM, OCI-P5x cells, without rucaparib) 94.8% | viability ([13]; at 0.00488 µM, OCI-P5x cells, with rucaparib 20 µM, 100% = cells with rucaparib alone) 96.7% | viability ([13]; at 0.00488 µM, OCI-P5x cells, without rucaparib) 87.9% | viability ([13]; at 0.0195 µM, OCI-P5x cells, with rucaparib 20 µM, 100% = cells with rucaparib alone) 99.2% | viability ([13]; at 0.0195 µM, OCI-P5x cells, without rucaparib) 88% | viability ([13]; at 0.0781 µM, OCI-P5x cells, with rucaparib 20 µM, 100% = cells with rucaparib alone) 93.6% | viability ([13]; at 0.0781 µM, OCI-P5x cells, without rucaparib) 82.1% | viability ([13]; at 0.313 µM, OCI-P5x cells, with rucaparib 20 µM, 100% = cells with rucaparib alone) 89.6% | viability ([13]; at 0.313 µM, OCI-P5x cells, without rucaparib) 80.8% | viability ([13]; at 1.25 µM, OCI-C5x cells, without rucaparib) 98% | viability ([13]; at 1.25 µM, OCI-P5x cells, with rucaparib 20 µM, 100% = cells with rucaparib alone) 82.6% | viability ([13]; at 1.25 µM, OCI-P5x cells, without rucaparib) 70.9% | viability ([13]; at 5 µM, OCI-P5x cells, with rucaparib 20 µM, 100% = cells with rucaparib alone) 50.5% | viability ([13]; at 5 µM, OCI-P5x cells, without rucaparib) 46.6%
1.66: SSMD [11]
7290: cell count [11]
0.583: fold change ([10]; measured here: relative caspase fold change +Dox/-Dox)
4380: cell count ([10]; measured here: total cells with miR-34 induction, stronger effect = lower value)
inactive: fold change ([10]; stronger effect = lower value, cell number ratio, induced over uninduced) 0.872 | plate-normalised HSF1 focus index [11] 1.1 | z-score ([12]; MELAS cybrid survival, CellTiter-Glo 48 h, stronger effect = higher value) -0.102 | viability ([13]; at 0.000305 µM, OCI-C5x cells, with rucaparib 10 µM, 100% = cells with rucaparib alone) 112% | viability ([13]; at 0.000305 µM, OCI-C5x cells, without rucaparib) 115% | viability ([13]; at 0.00122 µM, OCI-C5x cells, with rucaparib 10 µM, 100% = cells with rucaparib alone) 110% | viability ([13]; at 0.00122 µM, OCI-C5x cells, without rucaparib) 113% | viability ([13]; at 0.00122 µM, OCI-P5x cells, with rucaparib 20 µM, 100% = cells with rucaparib alone) 100% | viability ([13]; at 0.00488 µM, OCI-C5x cells, with rucaparib 10 µM, 100% = cells with rucaparib alone) 106% | viability ([13]; at 0.00488 µM, OCI-C5x cells, without rucaparib) 106% | viability ([13]; at 0.0195 µM, OCI-C5x cells, with rucaparib 10 µM, 100% = cells with rucaparib alone) 110% | viability ([13]; at 0.0195 µM, OCI-C5x cells, without rucaparib) 114% | viability ([13]; at 0.0781 µM, OCI-C5x cells, with rucaparib 10 µM, 100% = cells with rucaparib alone) 107% | viability ([13]; at 0.0781 µM, OCI-C5x cells, without rucaparib) 109% | viability ([13]; at 0.313 µM, OCI-C5x cells, with rucaparib 10 µM, 100% = cells with rucaparib alone) 110% | viability ([13]; at 0.313 µM, OCI-C5x cells, without rucaparib) 104% | viability ([13]; at 1.25 µM, OCI-C5x cells, with rucaparib 10 µM, 100% = cells with rucaparib alone) 130% | viability ([13]; at 5 µM, OCI-C5x cells, with rucaparib 10 µM, 100% = cells with rucaparib alone) 123% | viability ([13]; at 5 µM, OCI-C5x cells, without rucaparib) 115%
-1.76: z-score ([12]; Rieske KO mouse fibroblast survival, CellTiter-Glo 72 h)

O=c1c(-c2ccc(O)cc2)coc2cc(O[C@@H]3O[C@H](CO)[C@@H](O)[C@H](O)[C@H]3O)ccc12
inactive: outcome [1] | outcome [2] | outcome [3] | outcome [4] | outcome [5] | outcome [6] | outcome [7] | outcome [8] | outcome [9]

Clc1cccc(-n2nnnc2NCc2ccccc2Oc2ccccn2)c1Cl
inactive: outcome [1] | outcome [2] | outcome [3] | outcome [4] | outcome [5] | outcome [6] | outcome [7] | outcome [8] | outcome [9]

COc1cc2c(Oc3ccc(-c4cnc(Nc5ccc(F)cc5)n(C)c4=O)cc3F)ccnc2cc1OCCCN1CCOCC1
active: AC50 [1] 3.32 µM | AC50 [2] 14.8 µM | AC50 [3] 18.7 µM | AC50 [4] 16.6 µM | AC50 [5] 3.72 µM | AC50 [6] 2.09 µM | AC50 [7] 9.35 µM | AC50 [8] 9.34 µM | IC50 [9] 6.61 µM

COc1cc(O)c2c(c1)C1OC1C[C@H](O)[C@H](O)C(=O)/C=C\C[C@H](C)OC2=O (stereo not given in full)
active: AC50 [1] 0.661 µM | AC50 [2] 0.662 µM | AC50 [3] 5.9 µM | AC50 [4] 4.18 µM | AC50 [5] 0.661 µM | AC50 [6] 0.934 µM | AC50 [7] 13.2 µM | AC50 [8] 4.17 µM | IC50 [9] 18.6 µM

CC(=O)NCC(=O)N1[C@@H]2CC[C@H]1c1ccc(Nc3ncc(C(F)(F)F)c(NC4CCC4)n3)cc12
active: AC50 [1] 0.417 µM | AC50 [2] 1.66 µM | AC50 [3] 5.9 µM | AC50 [4] 1.87 µM | AC50 [5] 0.661 µM | AC50 [6] 0.186 µM | AC50 [7] 2.64 µM | AC50 [8] 1.86 µM | IC50 [9] 0.833 µM
